The nature of test [1]: liver-stage malaria parasite growth inhibition, primary screen, cell-based, HepG2, luciferase luminescence, HepG2 viability (AID 624349; in the data active = parasite load remaining mostly below about 12%, no sharp cut-off; inactive = mostly above about 10%;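 note: 100% = mean of DMSO negative control wells on the same plate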). The conditions noted are these: P. berghei liver stage in HepG2, luciferase luminescence, concentration not given here; parasite load remaining: stronger effect = lower value; viability: measured here: HepG2 viability without parasites.
In test [2] the target is 6-phosphogluconate dehydrogenase, decarboxylating (Homo sapiens) (UniProt P52209). Nature of the test: 6PGD enzyme inhibitors, primary screen, biochemical, human, recombinant enzyme, NADPH absorbance (AID 1159550;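 active = at least 20% inhibition of 6-phosphogluconate dehydrogenase activity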). As to conditions: recombinant 6PGD, NADPH absorbance 341 nm; at 10 µM; stronger effect = higher value.
Test [3] in a line: growth inhibition of DIPG glioma cells, dose response, cell-based, JHH-DIPG-1, MIPE4.0, CellTiter-Glo, qHTS (AID 1347062; cut-off not given, nearly all actives have AC50 up to about 27 µM;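 for AC50: cells exposed to compound for two days before readout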). As to conditions: JHH-DIPG-1 viability, CellTiter-Glo ATP luminescence.
A short description of test [4]: sensitizers of A549 cells to miR-34 induction, primary screen, imaging, A549 dox-inducible miR-34, nuclei and caspase counts (AID 1347080). The conditions noted are these: A549 miR-34 inducible, Hoechst nuclei count, 48 h.
Test [5] in a line: survival rescue of mitochondrial mutant cells in low glucose, primary screen, MELAS cybrids, Rieske KO mouse fibroblasts, CellTiter-Glo (AID 1508586;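 active = mean z-score across replicates of 1.96 or higher in either the MELAS or the Rieske mutant cell line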;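 note: z relative to plate mean and SD of compound and empty wells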).
Test [6] can be described thus: viability rescue of complex I mutant cybrids, primary screen, cell-based, galactose medium, ATP luminescence (AID 1645843;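 active = z-score of at least 1.8 in each of two replicates, scored against plate mean and spread of sample wells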;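 note: positive z means more ATP and so rescue of galactose-driven cybrid death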). The conditions noted are these: complex I mutant cybrid cells, 72 h, stronger effect = higher value.
Test [7] addresses NAD(+) hydrolase SARM1 (Homo sapiens) (UniProt Q6SZW1). Nature of the test: SARM1 TIR NADase inhibitors, cell lysate, NAD-Glo luminescence (AID 1508614;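 active = compound whose remaining NAD level is above about 45 nM, limit read from the data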;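 note: higher remaining NAD means stronger inhibition of SARM1 NADase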). As to conditions: SAM-TIR HEK293T lysate NADase, at 1 µM, stronger effect = higher value.
The target in test [8] is Mitogen-activated protein kinase 7 (Homo sapiens) (UniProt Q13164). The test is described as follows: ERK5 transactivation activators in reporter cells, primary screen, cell-based, HTS (AID 1508626;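 active = luciferase signal above three times the same-plate solvent-only control wells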;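 note: luciferase driven by Gal4-ERK5 fusion binding five Gal4 sites before minimal TATA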). The conditions noted are these: HeLa Gal4-ERK5 transactivation, 18 h, at 5 µM, stronger effect = higher value.
A short description of test [9]: polyglutamine-triggered caspase-3 activation inhibitors, cell-based (AID 1583). As to conditions: polyglutamine-induced caspase-3 activation, cell assay; stronger effect = higher value;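 tested at 10 µM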.
The nature of test [10]: suppressors of polyQ aggregation in yeast, 75Q-TubU reporter (AID 1593). As to conditions: Yeast 75Q polyglutamine aggregation reporter.
Test [11] can be described thus: rescue of polyQ-huntingtin neuronal dysfunction in worms, whole organism, C. elegans mechanosensory neurons, N-terminal huntingtin (AID 1599). The conditions noted are these: touch response, stronger effect = higher value.
Test [12] can be described thus: inhibitors of mitochondrial cytochrome c release, biochemical, purified mitochondria (AID 1603).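 Note: mouse liver mitochondria challenged with calcium chloride; signal normalized to the plate average as 100%.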 As to conditions: stronger effect = lower value.
Test [13] is described as follows: inhibitors of polyQ protein aggregation (AID 1604). As to conditions: polyglutamine-induced protein aggregation inhibition assay; stronger effect = higher value; tested at 2.5 µM.
Test [14] in a line: enhancers of glutamate uptake in motor neurons, MN-1 cell line (AID 1612).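 Note: tested at 1 µM final; 0% = mean of DMSO vehicle wells on each plate; positive means more glutamate uptake than control and negative means less.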 As to conditions: MN-1 motor neuron cells, stronger effect = higher value.
Test [15] is described as follows: suppressors of polyglutamine aggregation in yeast, 75Q-TubH (AID 1616). As to conditions: S. cerevisiae 75Q-TubH polyglutamine aggregation suppression; stronger effect = higher value.
The mark [16] stands for this setting: stronger effect = lower value, cell number ratio, induced over uninduced.
The mark [17] stands for this setting: measured here: relative caspase fold change +Dox/-Dox.
[18] abbreviates: measured here: total cells with miR-34 induction, stronger effect = lower value.
[19] abbreviates: measured here: total cells without miR-34 induction.
[20] abbreviates: MELAS cybrid survival, CellTiter-Glo 48 h, stronger effect = higher value.
[21] abbreviates: Rieske KO mouse fibroblast survival, CellTiter-Glo 72 h.

Where “and” joins values, the source holds several entries; their conditions need not be identical. Equal values may be shown once. Inconclusive results are not listed. For some assays here: Potency and affinity values are given separately. Calls of active or inactive are those of the source.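 Rule for the calls, unless noted: active = compounds whose cell count with miR-34 switched on is under 0.7 times the count with it off; inactive = the rest.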

NAD(+) hydrolase SARM1 (Homo sapiens), sequence (Q6SZW1 whole entry, looked up, the tested form may be a part): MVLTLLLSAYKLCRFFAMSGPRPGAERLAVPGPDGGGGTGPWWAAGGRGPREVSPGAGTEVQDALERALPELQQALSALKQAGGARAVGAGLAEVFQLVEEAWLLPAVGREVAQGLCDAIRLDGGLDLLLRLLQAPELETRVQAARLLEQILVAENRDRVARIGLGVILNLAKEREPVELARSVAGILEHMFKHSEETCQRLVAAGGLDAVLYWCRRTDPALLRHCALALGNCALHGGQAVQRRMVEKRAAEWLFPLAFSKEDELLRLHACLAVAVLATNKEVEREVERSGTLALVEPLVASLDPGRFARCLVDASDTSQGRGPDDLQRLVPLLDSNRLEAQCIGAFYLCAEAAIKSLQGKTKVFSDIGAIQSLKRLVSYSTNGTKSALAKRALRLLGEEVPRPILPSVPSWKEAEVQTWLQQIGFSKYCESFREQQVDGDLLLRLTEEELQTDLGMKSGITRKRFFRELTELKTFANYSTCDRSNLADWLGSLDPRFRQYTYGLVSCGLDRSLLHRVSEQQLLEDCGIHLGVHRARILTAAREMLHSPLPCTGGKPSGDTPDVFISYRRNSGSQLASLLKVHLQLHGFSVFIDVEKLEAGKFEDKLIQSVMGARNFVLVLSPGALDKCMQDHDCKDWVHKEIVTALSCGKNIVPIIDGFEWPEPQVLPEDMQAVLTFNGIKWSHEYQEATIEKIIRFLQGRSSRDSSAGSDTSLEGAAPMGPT
6-phosphogluconate dehydrogenase, decarboxylating (Homo sapiens), sequence (P52209 whole entry, looked up): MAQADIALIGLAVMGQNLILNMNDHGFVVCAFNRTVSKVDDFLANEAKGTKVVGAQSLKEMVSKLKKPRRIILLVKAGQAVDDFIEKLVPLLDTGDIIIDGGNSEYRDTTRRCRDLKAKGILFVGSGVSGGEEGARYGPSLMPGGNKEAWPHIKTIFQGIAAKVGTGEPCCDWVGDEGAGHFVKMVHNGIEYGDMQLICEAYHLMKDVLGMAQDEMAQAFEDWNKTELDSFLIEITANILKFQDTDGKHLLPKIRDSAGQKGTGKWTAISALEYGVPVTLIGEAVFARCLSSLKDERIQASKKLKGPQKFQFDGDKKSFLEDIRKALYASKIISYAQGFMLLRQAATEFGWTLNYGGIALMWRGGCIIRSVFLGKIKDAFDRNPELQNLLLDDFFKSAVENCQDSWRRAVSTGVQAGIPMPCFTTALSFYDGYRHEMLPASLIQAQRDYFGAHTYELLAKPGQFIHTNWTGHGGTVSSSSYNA
Mitogen-activated protein kinase 7 (Homo sapiens), sequence (Q13164 whole entry, looked up, the tested form may be a part): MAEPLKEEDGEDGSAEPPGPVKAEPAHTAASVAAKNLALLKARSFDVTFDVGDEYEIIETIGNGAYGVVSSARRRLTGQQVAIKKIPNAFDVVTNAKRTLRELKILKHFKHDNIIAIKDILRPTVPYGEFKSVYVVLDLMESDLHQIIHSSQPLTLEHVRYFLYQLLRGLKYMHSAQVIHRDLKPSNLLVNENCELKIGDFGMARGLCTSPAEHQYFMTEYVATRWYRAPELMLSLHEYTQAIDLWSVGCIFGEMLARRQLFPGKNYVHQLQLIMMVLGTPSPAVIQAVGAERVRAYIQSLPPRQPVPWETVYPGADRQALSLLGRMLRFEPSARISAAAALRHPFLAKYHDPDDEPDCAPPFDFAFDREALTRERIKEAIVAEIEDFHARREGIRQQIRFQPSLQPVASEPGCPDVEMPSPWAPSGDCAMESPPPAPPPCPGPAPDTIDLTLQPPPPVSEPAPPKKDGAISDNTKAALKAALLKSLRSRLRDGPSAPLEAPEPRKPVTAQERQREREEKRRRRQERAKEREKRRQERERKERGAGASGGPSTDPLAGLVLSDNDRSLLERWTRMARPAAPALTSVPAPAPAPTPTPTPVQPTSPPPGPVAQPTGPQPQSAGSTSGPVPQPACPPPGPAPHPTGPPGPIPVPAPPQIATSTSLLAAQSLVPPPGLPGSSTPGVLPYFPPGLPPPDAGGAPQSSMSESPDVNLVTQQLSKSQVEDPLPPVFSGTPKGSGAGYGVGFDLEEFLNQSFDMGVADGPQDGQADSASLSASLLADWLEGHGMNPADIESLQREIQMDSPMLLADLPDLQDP

Consider `CC[C@@]1(O)C[C@H](O[C@H]2C[C@H](N(C)C)[C@H](O[C@H]3C[C@H](O)[C@H](O[C@H]4CCC(=O)[C@H](C)O4)[C@H](C)O3)[C@H](C)O2)c2c(cc3c(c2O)C(=O)c2c(O)cccc2C3=O)[C@H]1C(=O)OC`, for which the parasite load remaining in test [1] was -0.835% (inactive). Moreover, the viability in [1] turned out to be 14.5%. The inhibition in test [2] was 13.5% (inactive). In addition, in test [3], the AC50 was 0.332 µM (active). In addition, the fold change was 1.94 (inactive) in test [4] (setting [16]) and 0.972 in test [4] (setting [17]). The cell count was 1190 in [4] (setting [18]) and 612 in test [4] (setting [19]). Also, the results for the z-score in test [5] (setting [20]), in test [5] (setting [21]) and in [6] were 0.116, 2.56 and -1.88 (inactive), respectively.

For `CC(=O)[C@H]1CC[C@H]2[C@@H]3CCC4=CC(=O)CC[C@]4(C)[C@H]3CC[C@]12C`, the inhibition in [2] was 14.1% (inactive). Further, the compound was called inactive in test [3]. Further, the fold change in test [4] (setting [16]) is 1.08 (inactive) and 0.812 (inactive) and 0.853 (inactive); in test [4] (setting [17]), 0.82 and 1.33 and 1.49. The cell count was 8120 and 7150 and 6560 in test [4] (setting [18]); 7520 and 8800 and 7700 in [4] (setting [19]). The z-score in [5] (setting [20]) was -0.398 (inactive) and 0.245 (inactive); in [5] (setting [21]), -0.301 and 1.24; in test [6], -0.485 (inactive) and -1.04 (inactive). Moreover, the remaining NAD in test [7] is 10 nM (inactive). Moreover, the luciferase signal in test [8] was 28 AU (inactive).

For the compound `CC(C)C[C@H]1C(=O)N2CCC[C@H]2[C@]2(O)O[C@](NC(=O)[C@@H]3C=C4c5cccc6[nH]c(Br)c(c56)C[C@H]4N(C)C3)(C(C)C)C(=O)N12`, the parasite load remaining in [1] was 105% (inactive). Also, in test [1], the viability came out at 88.9%. Also, the inhibition in test [2] is -9.44% (inactive). For the same compound, the fold change in test [4] (setting [16]) was 1.36 (inactive) and 1.09 (inactive); in test [4] (setting [17]), 1.68 and 0.668. The cell count in [4] (setting [18]) was 5460 and 4760; in test [4] (setting [19]), 4010 and 4360. The z-score in test [5] (setting [20]) was -0.164 (inactive); in test [5] (setting [21]) it was -0.261; in test [6], -1.32 (inactive) and -1.22 (inactive). The remaining NAD in test [7] is 10 nM (inactive). For the same compound, in test [8], the luciferase signal was 200 AU (inactive).

`CC(=O)NCCc1c[nH]c2ccc(O)cc12`: the inhibition in test [9] is 26.8%; in test [2] it was 8.58% (inactive). In test [10], this compound displayed a score of 1.5. The rescue above control in test [11] amounted to 2.04. In [12], the cytochrome c release ratio came to 0.84. In test [13], this compound displayed an inhibition of aggregation of 31.4%. In addition, in test [14], the glutamate uptake change turned out to be 0.88%. For the same compound, in test [15], the aggregation suppression score was 1.34. The fold change is 1.02 (inactive) in test [4] (setting [16]) and 1.87 in test [4] (setting [17]). The cell count is 10700 in [4] (setting [18]) and 10400 in [4] (setting [19]). For the same compound, in test [8], the luciferase signal was 32 AU (inactive). Moreover, the z-score in test [6] is 0.08 (inactive).

On to `C[N+]1(C)[C@@H]2CC[C@H]1CC(OC(=O)C(O)c1ccccc1)C2` (stereo partly specified), for which the inhibition in test [2] is -20.5% (inactive). In addition, the results for the fold change in [4] (setting [16]) and in [4] (setting [17]) were 0.938 (inactive) and 0.48, respectively. Further, the results for the cell count in [4] (setting [18]) and in test [4] (setting [19]) were 8390 and 8940, respectively. Also, the z-score in test [5] (setting [20]) was -0.289 (inactive); in [5] (setting [21]), -0.189. The remaining NAD in [7] was 10 nM (inactive). The luciferase signal in test [8] is 20 AU (inactive).

As for `Oc1cc2c(cc1O)[C@@H]1c3ccc(O)c(O)c3OC[C@]1(O)C2`, in test [2], the inhibition was 1.84% (inactive). Besides, the fold change was 0.884 (inactive) in test [4] (setting [16]) and 0.956 in test [4] (setting [17]). Moreover, the values for the cell count in test [4] (setting [18]) and in test [4] (setting [19]) were 9250 and 10500, respectively. Further, the z-score in test [5] (setting [20]) is -0.379 (inactive); in [5] (setting [21]) it was 0.131. Further, the luciferase signal in test [8] is 28 AU (inactive).

`CN(C)c1nc(N)c(C(=O)N=C(N)N)nc1Cl`: the inhibition in test [2] was 11.7% (inactive). The fold change is 1.07 (inactive) in test [4] (setting [16]) and 1.7 in test [4] (setting [17]). In addition, the cell count in test [4] (setting [18]) was 10400; in test [4] (setting [19]), 9710. Further, the z-score in test [6] was 0.335 (inactive).

The values are drawn from PubChem BioAssay.
